Laboratory results published in the supplement of paper PMC8728848.
Only a selection was taken, and the strongest signals are over-represented in it overall.

How the values were obtained:
Assay in all cases: glycan array binding signal (z-score within array); higher = stronger binding
Details in all cases: glycan notation: IUPAC condensed, linker removed
[1] = molecular target: Fuc(a1-2)Gal(b1-3)GlcNAc(b1-2)Man(a1-3)[Fuc(a1-2)Gal(b1-3)GlcNAc(b1-2)Man(a1-6)]Man(b1-4)GlcNAc(b1-4)GlcNAc
Summary of the method: (§1)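 From the Consortium for Functional Glycomics database, 3228 arrays were curated, keeping only those whose protein sequence was available. Binding is given as a within-array Z-score averaged across arrays sharing a protein sequence and across linkers. Negative Z-scores can be read as non-binding.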

Fuc(a1-2)Gal(b1-4)GlcNAc = molecular target: Fuc(a1-2)Gal(b1-4)GlcNAc
Summary of the method: as §1

[2] = molecular target: Fuc(a1-2)Gal(b1-4)GlcNAc(b1-2)[Fuc(a1-2)Gal(b1-4)GlcNAc(b1-4)]Man(a1-3)[Fuc(a1-2)Gal(b1-4)GlcNAc(b1-2)Man(a1-6)]Man(b1-4)GlcNAc(b1-4)GlcNAc
Summary of the method: as §1

[3] = molecular target: Fuc(a1-2)Gal(b1-4)[Fuc(a1-3)]GlcNAc(b1-2)[Fuc(a1-2)Gal(b1-4)[Fuc(a1-3)]GlcNAc(b1-4)]Man(a1-3)[Fuc(a1-2)Gal(b1-4)[Fuc(a1-3)]GlcNAc(b1-2)Man(a1-6)]Man(b1-4)GlcNAc(b1-4)GlcNAc
Summary of the method: as §1

[4] = molecular target: Fuc(a1-2)[GalNAc(a1-3)]Gal(b1-4)[Fuc(a1-3)]GlcNAc
Summary of the method: as §1

[5] = molecular target: Fuc(a1-3)[Gal(b1-4)]GlcNAc
Summary of the method: as §1

[6] = molecular target: Fuc(a1-3)[Gal(b1-4)]GlcNAc(b1-2)Man(a1-3)[Fuc(a1-3)[Gal(b1-4)]GlcNAc(b1-2)Man(a1-6)]Man(b1-4)GlcNAc(b1-4)GlcNAc
Summary of the method: as §1

Gal(a1-3)Gal(b1-4)GlcNAc = molecular target: Gal(a1-3)Gal(b1-4)GlcNAc
Summary of the method: as §1

[7] = molecular target: Gal(a1-3)Gal(b1-4)[Fuc(a1-3)]GlcNAc
Summary of the method: as §1

Gal(b1-3)Gal = molecular target: Gal(b1-3)Gal
Summary of the method: as §1

[8] = molecular target: Gal(b1-4)GlcNAc(b1-2)Man(a1-3)[Man(a1-6)]Man(b1-4)GlcNAc(b1-4)GlcNAc
Summary of the method: as §1

[9] = molecular target: Gal(b1-4)GlcNAc(b1-3)[GlcNAc(b1-6)]Gal(b1-4)GlcNAc
Summary of the method: as §1

[10] = molecular target: Gal(b1-4)GlcNAc(b1-6)GalNAc
Summary of the method: as §1

Gal(b1-6)Gal = molecular target: Gal(b1-6)Gal
Summary of the method: as §1

Gal6S(b1-4)Glc6S = molecular target: Gal6S(b1-4)Glc6S
Summary of the method: as §1

GalNAc(a1-3)GalNAc = molecular target: GalNAc(a1-3)GalNAc
Summary of the method: as §1

GlcA(b1-3)GlcNAc = molecular target: GlcA(b1-3)GlcNAc
Summary of the method: as §1

[11] = molecular target: GlcNAc(b1-3)Gal(b1-3)GalNAc
Summary of the method: as §1

[12] = molecular target: GlcNAc(b1-3)[GlcNAc(b1-6)]Gal(b1-4)GlcNAc
Summary of the method: as §1

[13] = molecular target: GlcNAc(b1-3)[GlcNAc(b1-6)]GalNAc
Summary of the method: as §1

Man(a1-2)Man(a1-3)Man = molecular target: Man(a1-2)Man(a1-3)Man
Summary of the method: as §1

Man(b1-4)GlcNAc = molecular target: Man(b1-4)GlcNAc
Summary of the method: as §1

[14] = molecular target: Neu5Ac(a2-3)Gal(b1-3)GalNAc6S
Summary of the method: as §1

[15] = molecular target: Neu5Ac(a2-3)Gal(b1-3)GlcNAc
Summary of the method: as §1

[16] = molecular target: Neu5Ac(a2-3)Gal(b1-3)[Neu5Ac(a2-3)Gal(b1-4)]GlcNAc
Summary of the method: as §1

[17] = molecular target: Neu5Ac(a2-3)Gal(b1-3)[Neu5Ac(a2-6)]GalNAc
Summary of the method: as §1

[18] = molecular target: Neu5Ac(a2-3)Gal(b1-4)GlcNAc(b1-2)Man
Summary of the method: as §1

[19] = molecular target: Neu5Ac(a2-3)Gal(b1-4)GlcNAc6S
Summary of the method: as §1

[20] = molecular target: Neu5Ac(a2-3)Gal(b1-4)[Fuc(a1-3)]GlcNAc(b1-3)Gal(b1-4)[Fuc(a1-3)]GlcNAc(b1-3)Gal(b1-4)[Fuc(a1-3)]GlcNAc
Summary of the method: as §1

[21] = molecular target: Neu5Ac(a2-3)Gal6S(b1-4)GlcNAc
Summary of the method: as §1

[22] = molecular target: Neu5Ac(a2-3)[Neu5Ac(a2-6)]GalNAc
Summary of the method: as §1

[23] = molecular target: Neu5Ac(a2-6)GalNAc(b1-4)GlcNAc6S
Summary of the method: as §1

[24] = molecular target: Neu5Ac9Ac(a2-3)Gal(b1-4)GlcNAc
Summary of the method: as §1

B1: SpnanA (Streptococcus pneumoniae), P62575 (protein)
chain: MVIEKEDVETNASNGQRVDLSSELDKLKKLENATVHMEFKPDAKAPAFYNLFSVSSATKKDEYFTMAVYNNTATLEGRGSDGKQFYNNYNDAPLKVKPGQWNSVTFTVEKPTAELPKGRVRLYVNGVLSRTSLRSGNFIKDMPDVTHVQIGATKRANNTVWGSNLQIRNLTVYNRALTPEEVQKRS
- glycan array binding signal (z-score) [1]: -0.237
- glycan array binding signal (z-score) (Fuc(a1-2)Gal(b1-4)GlcNAc): -0.29
- glycan array binding signal (z-score) [2]: -0.131
- glycan array binding signal (z-score) [3]: -0.066
- glycan array binding signal (z-score) [4]: 0.018
- glycan array binding signal (z-score) [5]: -0.28
- glycan array binding signal (z-score) [6]: -0.169
- glycan array binding signal (z-score) (Gal(a1-3)Gal(b1-4)GlcNAc): -0.256
- glycan array binding signal (z-score) [7]: -0.262
- glycan array binding signal (z-score) (Gal(b1-3)Gal): -0.211
- glycan array binding signal (z-score) [8]: 0.687
- glycan array binding signal (z-score) [9]: -0.29
- glycan array binding signal (z-score) [10]: -0.295
- glycan array binding signal (z-score) (Gal(b1-6)Gal): -0.199
- glycan array binding signal (z-score) (Gal6S(b1-4)Glc6S): -0.104
- glycan array binding signal (z-score) (GalNAc(a1-3)GalNAc): -0.233
- glycan array binding signal (z-score) (GlcA(b1-3)GlcNAc): 6.22
- glycan array binding signal (z-score) [11]: -0.164
- glycan array binding signal (z-score) [12]: -0.211
- glycan array binding signal (z-score) [13]: -0.222
- glycan array binding signal (z-score) (Man(a1-2)Man(a1-3)Man): -0.228
- glycan array binding signal (z-score) (Man(b1-4)GlcNAc): -0.307
- glycan array binding signal (z-score) [14]: 3.01
- glycan array binding signal (z-score) [15]: 3.08
- glycan array binding signal (z-score) [16]: 6.34
- glycan array binding signal (z-score) [17]: 3.24
- glycan array binding signal (z-score) [18]: 2.64
- glycan array binding signal (z-score) [19]: 3.89
- glycan array binding signal (z-score) [20]: -0.268
- glycan array binding signal (z-score) [21]: 2.91
- glycan array binding signal (z-score) [22]: 2.61
- glycan array binding signal (z-score) [23]: -0.062
- glycan array binding signal (z-score) [24]: -0.089
